Data published in PubChem BioAssay.

Assay: JC-1 mitochondrial signal, unstimulated HepG2 cells – cell-based, JC-1 fluorescence, 24 h, 100 nL compound, profiling panel (AID 1167); also: test concentration not given here
Details: HepG2 mitochondrial potential, higher = more signal

| Compound | z-score |
| --- | --- |
| O=C1O[C@H](c2ccccc2)[C@H](c2ccccc2)N2[C@H]1[C@@H](C(=O)NC[C@H](O)c1ccccc1)[C@]1(C(=O)Nc3ccc(C#CC4=CCCCC4)cc31)[C@H]2c1ccc(O)cc1 | -2.78 |
| COc1ccc([Si](C)(C)[C@@H]2[C@@H](CCO)O[C@]3(C(=O)N(Cc4ccccc4)c4ccc(N(C=O)c5ccccc5)cc43)[C@H]2C)cc1 | 0.00444 |
| COc1cc(NN2C(C(O)c3ccccc3)C=CC3C(=O)N(c4ccccc4)C(=O)C32)cc(OC)c1OC (stereo not drawn) | -0.602 |
| CN(C)CCCCNC(=O)[C@@H]1C[C@@H]2C(=O)N[C@@H](CCCCN)C(=O)N2[C@@H]1c1cccc(OCCO)c1 | -1.01 |
| COc1c(C)cc(-c2cc3c(c(-c4ccccc4)n2)[Si](C(C)C)(C(C)C)O[C@H]3c2ccccc2)cc1C | -1.21 |
| [N-]=[N+]=NCc1ccccc1C[C@]1(C(=O)NCc2ccccc2)COC(c2ccc(OCCCO)cc2)=N1 | 0.762 |
| C=CCOC(=O)[C@@H]1[C@H]2C(=O)O[C@H](c3ccccc3)[C@H](c3ccccc3)N2[C@H](c2ccc(OCCOC(=O)[C@H]3C[C@H]4C(=O)N[C@@H](CCCC[N+](C)(C)C)C(=O)N4[C@H]3c3cccc(OCCO)c3)cc2)[C@@]12C(=O)Nc1ccc(I)cc12 | -0.984 |
| O=C1OCC=C[C@H]2OC34C=CCN(c5ccc(Cl)cc5)C(=O)[C@H]3N(CCCO)C(=O)[C@@H]4[C@@H]12 (stereo partly drawn) | -0.545 |
| O=c1cccc(-c2ccccc2)o1 | -1.05 |
| C=C(COC)C(=O)CC[C@H](OC(=O)c1cccnc1)c1ccccc1OCCO | -0.952 |
| CCCCCN1CC=CC23O[C@@H]4C=CCCOC(=O)C4[C@H]2C(=O)N(CCCO)[C@@H]3C1=O (stereo partly drawn) | -0.639 |
| CCN(CC)c1ccc(N2CC=CC34O[C@@H]5C=CCOC(=O)[C@@H]5[C@H]3C(=O)N(CCCCCO)[C@@H]4C2=O)cc1 (stereo partly drawn) | 0.497 |
| C#C[C@H]1Oc2ccccc2S(=O)(=O)N2CCC[C@@H]12 | -0.777 |
| O=C1C2C=CC(C(O)c3ccc(B(O)O)cc3)N(Nc3ccc([N+](=O)[O-])cc3)C2C(=O)N1c1ccccc1 (stereo not drawn) | -1.66 |
| O=C1OCCC/C=C\[C@H]2OC34C=CCN(CCN5CCOCC5)C(=O)[C@H]3N(CCO)C(=O)[C@@H]4C12 (stereo partly drawn) | -0.41 |
| CC(=O)n1cc(C(O)C2C=CC3C(=O)N(c4ccccc4)C(=O)C3N2Nc2ccc(C#N)cc2)c2ccccc21 (stereo not drawn) | -1.04 |
| COc1ccc(C(=O)Nc2cccc(CN3C(=O)[C@@]4(O[C@@H](CCn5cc([C@H](O)c6ccccc6)nn5)[C@H]([Si](C)(C)c5ccc(OC)cc5)[C@H]4C)c4ccccc43)c2)cc1 | -2.16 |
| COC(=O)[C@@]1(Cc2ccc(F)cc2)[C@H]2c3cc(C(=O)N4CCCC4)n(CCc4ccc(OC)c(Br)c4)c3C[C@H]2CN1C(=O)c1ccccc1 | 0.275 |
| CC(C)N1C(=O)c2ccccc2[C@](C)(C(=O)NC2CC2)[C@@H]1c1ccc(CO)cc1 | 1.57 |
| CCCNC(=O)[C@@]1(C)c2ccccc2C(=O)N(Cc2ccc(OC(F)(F)F)cc2)[C@H]1c1ccc(CO)cc1 | 3.34 |
| C=CCC(OC(C)=O)[C@@H]1[C@@H](N(Cc2ccc(-c3cccc(C(F)(F)F)c3)o2)C(=O)Cc2ccc(OC)cc2)c2cc(OCCCO)ccc2N1C(=O)Cc1ccc(OC)cc1 (stereo partly drawn) | 2.08 |
| COC(=O)[C@@]1(Cc2ccccc2)[C@H]2c3cc(C(=O)N(C)C)n(Cc4cc(F)c(F)c(F)c4)c3C[C@H]2CN1C(=O)c1ccccc1 | 0.891 |
| C=C(C)[C@@H]1CC=C(C(O)C2C=CC3C(=O)N(Cc4ccccc4)C(=O)C3N2n2cnnc2)CC1 (stereo partly drawn) | -0.458 |
